Rows were chosen to be rich in hits. Some 1.1% of all compounds tested hit in one or more screens of this group.
PTHR1 ag – agonists of human PTHR1 parathyroid hormone receptor | Q03431 | HEK293 GP2 PTHR1 cells, GloSensor cAMP luminescence, 1 h | Potency, µM (series often up to 115 µM), for inactives: top-dose activation, most hits filed as activators | actives 0.075% (n = 410,000) | AID 743266; also: potency is read from the fitted curve at half-maximal effect; nearly all actives have a fitted effect of over 55% in size
Target sequence (Q03431 whole entry, looked up): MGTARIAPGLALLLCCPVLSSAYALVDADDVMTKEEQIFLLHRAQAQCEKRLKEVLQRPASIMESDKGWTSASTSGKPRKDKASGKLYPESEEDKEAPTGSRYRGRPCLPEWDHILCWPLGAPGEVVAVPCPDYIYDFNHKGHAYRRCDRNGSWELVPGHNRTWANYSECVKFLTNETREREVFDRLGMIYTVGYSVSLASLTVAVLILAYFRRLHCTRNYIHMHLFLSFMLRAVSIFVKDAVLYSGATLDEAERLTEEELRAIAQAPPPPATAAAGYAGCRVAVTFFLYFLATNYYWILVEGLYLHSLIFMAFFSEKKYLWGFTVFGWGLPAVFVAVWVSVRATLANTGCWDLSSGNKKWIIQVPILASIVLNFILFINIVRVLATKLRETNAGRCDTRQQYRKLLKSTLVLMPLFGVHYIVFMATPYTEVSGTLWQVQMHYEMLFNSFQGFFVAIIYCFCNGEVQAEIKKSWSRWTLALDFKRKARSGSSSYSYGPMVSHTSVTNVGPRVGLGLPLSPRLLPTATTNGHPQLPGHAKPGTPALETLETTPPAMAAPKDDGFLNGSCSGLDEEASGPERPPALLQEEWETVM
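HEK-293-derived GP2 cells expressing PTHR1 and a GloSensor cAMP reporter, 3,000/well, plated overnight, given luciferin plus IBMX (each 0.5 mM as added) for 1 h at 37 °C, then compound for 1 h at 37 °C. Luminescence was read after 15 min at room temperature.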
RGS4 inh – inhibitors of human regulator of G protein signaling 4; Transcreener GDP fluorescence polarization, RGS4-accelerated GTP hydrolysis; actives 0.039% (n = 390,000); AID 504845; Potency, µM (doses to about 114 µM), inactives show top-dose activity change, negative = inhibition, most hits filed as inhibitors; also: potency is read from the fitted curve at half-maximal effect; % is scaled to controls: 0 for no effect and ±100 for the full control effect; nearly all actives have a fitted effect of over 75% in size
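MLSMR compounds (23 nl, pin-transferred) preincubated 10 min at room temperature with a 500nM (2x) first reagent, then RGS4 at 900nM (2x) plus Transcreener GDP mix added; fluorescence polarization (620/688 nm) read before and after 90 min at 30 °C.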
LDHA inh – inhibitors of human lactate dehydrogenase A. purified LDHA, NADH/diaphorase-resazurin fluorescence; stronger effect = lower value. activity change, % (values are at about 110 or 230 µM). actives 0.15% (n = 480,000). AID 1347041; in the data active = activity change below about -30%; inconclusive = mostly about -25% to -30%;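 also: plate controls were DMSO wells for no effect and wells without enzyme for full effect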
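Human LDH5 at 2 nM final in Tris HCl pH 7.4 with 0.06 mM NADH and 0.2 mM pyruvate, reacted 5 minutes at room temperature. Remaining NADH coupled via diaphorase/resazurin; resorufin fluorescence read at 0 and 20 minutes, normalized to enzyme-free and DMSO wells.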
p53 reactivator – re-activators of mutant p53. H1299 p53-A138V BP100-luciferase reporter, luminescence, 24 h. Potency, µM (series often up to 92.2 µM), inactives show top-dose activity change, positive = activation, most hits filed as activators. actives 0.063% (n = 320,000). AID 504706; also: potency is read from the fitted curve at half-maximal effect; % of control where 0% means no effect; nearly all actives have a fitted effect of over 45% in size
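p53-null H1299 cells stably carrying temperature-sensitive p53-A138V and a BP100-luciferase reporter were pinned with compounds (4-point, 1:5 series) and held 24 hrs at 37 deg C. Luminescence was read 10 min after detection reagent.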
BRCA1 expr up – activators of BRCA1 expression. MCF7-BRCA1-FFLuc reporter, luminescence, 48 h; response scale: scaled: vehicle 0%, 10 µM genistein 100%. Potency, µM (top dose mostly 46.1 µM), for inactives: at the top dose activation, actives largely listed as activators. actives 1.1% (n = 380,000). AID 624202; also: potency is read from the fitted curve at half-maximal effect; nearly all actives have a fitted effect of over 80% in size
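Reporter cells (MCF7, BRCA1 promoter-firefly luciferase) received library compounds across a concentration series for 48 h. End-point luminescence was measured and concentration-effect curves derived after normalization.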
* = called active by the depositor; [ ] = dose if it differs, or a comment. Unless noted, calls follow the shape of the dose curve; as a rule, active = well fitted curve in the direction sought with a large enough effect; inconclusive = small, poorly fitted or top-dose-only effect, or another doubt; inactive = no such curve, though single readings can be large; an effect the other way counts as inactive or inconclusive.

What do the screens show for `Cc1[nH]c2ccccc2c1N=Nc1ccc(F)cc1`?
PTHR1 ag: inactive; RGS4 inh: 11%; LDHA inh: -5; p53 reactivator: 8%; BRCA1 expr up: -20%

What do the screens show for `c1ccc(Cc2nnc(-c3ccccc3)o2)cc1`?
PTHR1 ag: -33%; RGS4 inh: 14%; LDHA inh: 4; p53 reactivator: 9%; BRCA1 expr up: -71%

Results for CCn1nnc2cc(C(=O)Nc3nc(-c4ccc5c(c4)CCC(=O)N5)cs3)ccc21 ?
LDHA inh: 1

What do the screens show for `CN(C)c1nc2ccccc2c(N)c1-c1ccccc1`?
PTHR1 ag: -6%[57.5 µM]; RGS4 inh: -1%; LDHA inh: -38*; p53 reactivator: 9%; BRCA1 expr up: -46%

What do the screens show for `Cc1cc(Cl)ccc1Nc1ncccc1C(N)=O`?
PTHR1 ag: -5%; RGS4 inh: -5%; LDHA inh: -5; p53 reactivator: inconclusive; BRCA1 expr up: 4.5µM*

What do the screens show for `O=C1CCCC2=C1C(c1ccc(F)cc1F)Nc1nonc1N2` (configuration not stated)?
LDHA inh: -33*

How did O=C(Cc1cccs1)Nc1nc2c(s1)CCCC2 do in these assays?
PTHR1 ag: -44%[57.5 µM]; RGS4 inh: 5%; LDHA inh: -3; p53 reactivator: inconclusive; BRCA1 expr up: 4µM*

Results for COC(=O)c1ccc(NC(=O)CNCc2ccncc2)cc1 ?
PTHR1 ag: inactive; RGS4 inh: -28%; LDHA inh: -30*; p53 reactivator: 5%; BRCA1 expr up: 22%

How did CCn1cnc2cc(NC(=O)c3cccs3)ccc21 do in these assays?
PTHR1 ag: 8%; RGS4 inh: 41%; LDHA inh: -9; p53 reactivator: 7%; BRCA1 expr up: 13µM*

What do the screens show for `Cc1c(-c2ccccc2)oc2c(C(=O)NC3CC3)cccc2c1=O`?
LDHA inh: -10

What do the screens show for `CCN1CCN(CC(=O)Nc2c(OC)cccc2OC)CC1`?
PTHR1 ag: -22%; RGS4 inh: -6%; LDHA inh: -31*; p53 reactivator: -4%; BRCA1 expr up: -5%

Results for CC(=O)Nc1nc(COc2ccc3ccccc3c2)cs1 ?
PTHR1 ag: -31%; RGS4 inh: 5%; LDHA inh: 0; p53 reactivator: inconclusive; BRCA1 expr up: 43%[1.84 µM]

Results for Nc1nc(-c2ccc([N+](=O)[O-])cc2)cs1 ?
PTHR1 ag: -16%; RGS4 inh: -28%; LDHA inh: -1; p53 reactivator: inconclusive; BRCA1 expr up: 74%

Results for O=C1NC(=S)NC1=Cc1ccccc1O ?
PTHR1 ag: -2%; RGS4 inh: -11%; LDHA inh: -4; BRCA1 expr up: 9%

How did Cc1[nH]c2ccccc2c1C(=O)C(=O)Nc1ccc(C(C)C)cc1 do in these assays?
LDHA inh: 4

How did Cc1ccc(NC(=O)C(=O)NCc2ccco2)cc1 do in these assays?
PTHR1 ag: -47%; RGS4 inh: 21%; LDHA inh: -5

How did COc1cc(/C=C2/SC(=S)NC2=O)ccc1OS(=O)(=O)c1ccc(C)cc1 do in these assays?
PTHR1 ag: -29%; RGS4 inh: inconclusive; LDHA inh: -34*; p53 reactivator: 19%; BRCA1 expr up: -77%

What do the screens show for `C[C@@H]1CN([C@@H](C)CO)C(=O)CCCn2cc(nn2)CO[C@H]1CN(C)S(=O)(=O)c1cccc(F)c1`?
PTHR1 ag: -7%; LDHA inh: -2; BRCA1 expr up: 2%

Results for O=C(c1cc2ccccc2oc1=O)N(Cc1ccc(C(F)(F)F)cc1)C1CC1 ?
LDHA inh: 4

What do the screens show for `Cc1ccc(Cc2cn3cc(-c4ccc(F)cc4)nc3s2)cc1`?
PTHR1 ag: -29%; RGS4 inh: -13%; LDHA inh: 1; BRCA1 expr up: 2.2µM*

Results for O=c1c(N2CCCCC2)coc2ccccc12 ?
PTHR1 ag: -11%[57.5 µM]; RGS4 inh: -8%; LDHA inh: -10; p53 reactivator: 19%; BRCA1 expr up: 8.9µM*

Screening data deposited in PubChem BioAssay by National Center for Advancing Translational Sciences (NCATS).
